PubChem BioAssay (NCATS)
Inconclusive results are not listed. Active and inactive are the calls of the source. Calls follow the shape of the full dose curve.

Each compound was assayed against Vitamin D3 receptor (Homo sapiens) (UniProt P11473) (assay: qHTS assay for small molecule agonists of vitamin D receptor signaling (AID 588543)). Conditions: HEK293T VDR-UAS-bla, beta-lactamase ratio, 16 h; series mostly up to 76.8 µM.
Chain of Vitamin D3 receptor (Homo sapiens) (P11473 whole entry, looked up): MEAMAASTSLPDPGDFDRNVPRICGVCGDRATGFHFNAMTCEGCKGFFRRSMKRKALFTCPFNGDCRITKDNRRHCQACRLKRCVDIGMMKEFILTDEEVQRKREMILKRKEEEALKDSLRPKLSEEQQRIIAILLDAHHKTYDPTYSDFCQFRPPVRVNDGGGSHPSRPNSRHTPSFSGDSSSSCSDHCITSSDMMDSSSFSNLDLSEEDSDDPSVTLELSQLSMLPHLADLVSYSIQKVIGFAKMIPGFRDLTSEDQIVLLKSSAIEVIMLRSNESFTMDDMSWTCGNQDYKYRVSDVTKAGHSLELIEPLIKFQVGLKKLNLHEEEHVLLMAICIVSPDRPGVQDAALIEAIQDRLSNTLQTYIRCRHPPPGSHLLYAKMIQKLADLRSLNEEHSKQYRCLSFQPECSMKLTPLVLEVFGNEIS
Description: NIH Chemical Genomics Center [NCGC]
U.S. Environmental Protection Agency [EPA]
National Institutes of Environmental Health Sciences [NIEHS]
National Toxicology Program [NTP]
The Vitamin D receptor (VDR) is a member of nuclear hormone receptor superfamily and it plays a critical role in calcium homeostasis and bone metabolism. It plays a role in inducing cell differentiation, inhibiting cell growth and in thrombogenicity. So, VDR that mediates these effects represents a pharmacological target in prevention and treatment of hyperproliferative malignancies, such as cancer and psoriasis, cardiovascular, immunological, inflammatory and renal diseases etc.
NCGC Assay Protocol Summary
Using a beta-lactamase reporter-gene under control of Vitamin D receptor (VDR) response element, a cell-based assay [GeneBLAzer (VDR -UAS-bla assay developed by Invitrogen] was used to measure VDR ligands signaling. GeneBLAzer VDR -UAS-bla HEK293T cells were used with assay medium containing 2% charcoal-stripped FBS. The assay was performed in clear bottom black Greiner 1536-well plates. 1-alpha,25-Dihydroxy vitaminD3 was used as a positive control in the screen. Library compounds were measured for their ability to stimulate the reporter gene activity. Compounds were screened in a titration series in 1536-well format. The fluorescence intensity (405 nm excitation, 460/530 nm emission) was measured using an EnVision plate reader. Data was normalized relative to 1-alpha,25-Dihydroxy vitaminD3 control (50 nM, 100%) and DMSO only wells (basal, 0%). Concentration-response titration points for each compound were fitted to the Hill equation yielding concentrations of half-maximal stimulation (EC50) and maximal response (efficacy) values.
qHTS protocol for VDR beta-lactamase assay in agonist mode
[Step] [Parameter] [Value] [Description]
1. Reagent; 6 uL; 2000 cells/well
2. Incubation; 37 C for 5 hrs
4. Controls (1-alpha,25-Dihydroxy vitaminD3); 23 nL,
- Final concentrations of 50 nM and 15 nM in two columns
5. Incubation; 37 C for 16 hrs
6. Detection reagent; 1 uL of CCF4-dye
7. Incubation; RT for 2 hrs
8. Detection; Fluorescence; Envision plate reader
For `CCCCCCCCCCCCCl`, the outcome was “inactive”.
In the case of `CN(C)c1ccc(N=Nc2ccccc2)cc1`, the outcome is reported as “inactive”.
For `c1ccc(OCC2CO2)cc1` (stereo not given), the outcome was “inactive”.
`C=CCc1cc(OC)c2c(c1)OCO2` was tested, and the outcome was “inactive”.
With `CCCCOCC1CO1` (stereo not given) the outcome was “inactive”.
`C=COC(C)=O` was tested, and the outcome was “inactive”.
For `Cc1cc(C)cc(OP(=O)(Oc2cc(C)cc(C)c2)Oc2cc(C)cc(C)c2)c1`, the outcome was “inactive”.
`CC(C)[N+](=O)[O-]` was tested, and the outcome was “inactive”.
`BrC(Br)Br` was tested, and the outcome was “inactive”.
In the case of `Cc1ccc(N)c(C)c1`, the outcome is reported as “inactive”.
`CCC[N+](=O)[O-]` was tested, and the outcome was “inactive”.
`CC(C)(C)C(O)(CCc1ccc(Cl)cc1)Cn1cncn1` (stereo not given) was tested, and the outcome was “inactive”.
For `Nc1c(Cl)cc([N+](=O)[O-])cc1Cl`, the outcome was “inactive”.
In the case of `C=CC(=O)OC`, the outcome is reported as “inactive”.
In the case of `CC(C)(Cl)[N+](=O)[O-]`, the outcome is reported as “inactive”.
With `Cc1ccccc1[N+](=O)[O-]` the outcome was “inactive”.
For `O=Cc1ccc2c(c1)OCO2`, the outcome was “inactive”.
In the case of `Nc1ccc(-c2ccc(N)cc2)cc1`, the outcome is reported as “inactive”.
In the case of `Nc1ccc(-c2ccc(N)c(Cl)c2)cc1Cl`, the outcome is reported as “inactive”.
With `O=C(O)C(Cl)(Cl)Br` the outcome was “inactive”.
`CCBr` was tested, and the outcome was “inactive”.
In the case of `Cc1cc(N=Nc2ccccc2C)ccc1N`, the outcome is reported as “inactive”.
For `[O-][Cl+]O`, the outcome was “inactive”.
In the case of `ClC(Cl)c1ccccc1`, the outcome is reported as “inactive”.
In the case of `CCCCOC(=O)c1ccccc1N`, the outcome is reported as “inactive”.
`Nc1ccccc1-c1ccccc1` was tested, and the outcome was “inactive”.
For `O=NN1CCCCC1`, the outcome was “inactive”.
In the case of `CC(Cl)(Cl)Cl`, the outcome is reported as “inactive”.
For `CC12CC1(C)C(=O)N(c1cc(Cl)cc(Cl)c1)C2=O` (stereo not given), the outcome was “inactive”.
With `CCNCC` the outcome was “inactive”.
`CCSC(=O)N1CCCCCC1` was tested, and the outcome was “inactive”.
With `FC(Cl)(Cl)Cl` the outcome was “inactive”.
In the case of `Cc1ccc([N+](=O)[O-])cc1`, the outcome is reported as “inactive”.
For `OCCCCO`, the outcome was “inactive”.
In the case of `CCCCNC(=O)n1c(NC(=O)OC)nc2ccccc21`, the outcome is reported as “inactive”.
In the case of `N#C/C=C/C#N`, the outcome is reported as “inactive”.
For `Cc1ccc(N)c(N)c1`, the outcome was “inactive”.
For `C=CCOCC1CO1` (stereo not given), the outcome was “inactive”.
In the case of `Oc1cc(Cl)c(Cl)c(Cl)c1`, the outcome is reported as “inactive”.
`Oc1cccc(Cl)c1` was tested, and the outcome was “inactive”.
